Bioassay records from PubChem BioAssay.
Sampled rows, rich in hits. Any-hit rate of the full collection: about 0.92%.
LmPK inhibitor: blocks Leishmania mexicana pyruvate kinase activity | Q27686 | actives 0.37% (n = 290,000) | AID 1721 | Potency, µM (series often up to 57.5 µM), for the others: at the top dose activity change, negative = inhibition, hits mostly inhibitors | purified LmPK, Kinase-Glo ATP luminescence, 1 h; further: potency means the concentration at half of the fitted maximal effect; on the % scale 0 is the no-effect control and ±100 the full control effect
Target sequence (Q27686 whole entry, looked up): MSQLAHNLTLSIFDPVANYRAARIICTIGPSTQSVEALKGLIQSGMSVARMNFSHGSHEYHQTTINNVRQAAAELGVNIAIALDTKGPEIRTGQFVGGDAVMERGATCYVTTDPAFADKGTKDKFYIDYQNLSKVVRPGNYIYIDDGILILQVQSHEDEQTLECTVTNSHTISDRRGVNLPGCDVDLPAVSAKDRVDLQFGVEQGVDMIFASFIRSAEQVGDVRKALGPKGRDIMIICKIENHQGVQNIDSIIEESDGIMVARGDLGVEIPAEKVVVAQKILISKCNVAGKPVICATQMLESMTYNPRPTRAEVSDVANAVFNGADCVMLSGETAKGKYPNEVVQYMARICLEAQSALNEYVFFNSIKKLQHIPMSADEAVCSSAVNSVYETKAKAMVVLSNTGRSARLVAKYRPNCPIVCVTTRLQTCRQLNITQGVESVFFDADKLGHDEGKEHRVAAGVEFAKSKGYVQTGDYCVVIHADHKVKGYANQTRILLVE
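ATP generated from ADP (0.1 mM) and PEP (0.5 mM) by 0.1 nM LmPK over 1 h at room temperature (pH 7.2 imidazole buffer) was detected by coupled luciferase luminescence. Values were normalized to uninhibited and no-enzyme wells.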
RE007 growth inh: less growth of the S. pombe RE007 Vpr strain; S. pombe RE007 Vpr strain, BacTiter-Glo ATP luminescence, 24 h; Potency, µM (highest dose often 92.2 µM), for the others: top-dose activity change, negative = less growth, usual class: inhibitors; actives 0.21% (n = 360,000); AID 651644; active means well fitted falling curve with a large enough effect; inconclusive means small, poorly fitted or top-dose-only effect; inactive means no such curve, though single readings can be large or run the other way; further: potency means the concentration at half of the fitted maximal effect; on the % scale 0 is the no-effect control and ±100 the full control effect; nearly all actives have a fitted effect of over 50% in size
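Fission yeast strain RE007, carrying one chromosomally integrated HIV-1 vpr copy, was seeded at OD 0.01 in PMG+AL medium with 23 nL pinned compound. After 24 h at 30 °C and 99% humidity, viability was read by BacTiter-Glo luminescence.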
NS1 inh: influenza NS1 inhibition. actives 0.4% (n = 270,000). AID 2326. Potency, µM (top dose mostly 46.1 µM), for inactives: at the top dose activity, positive = more growth; calls by dose curve; further: potency means the concentration at half of the fitted maximal effect; actives are rising curves; nearly all actives have a fitted effect of over 50% in size
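Growth recovery, yeast-based: influenza A NS1 expressed in S. cerevisiae causes slow growth, and suppressors are detected by OD600. The parent strain without NS1 is used as positive control.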
AMA1-RON2 inh: inhibitors of Plasmodium falciparum AMA1-RON2 interaction; AlphaScreen AMA1-biotinylated RON2 peptide binding; Potency, µM (doses to about 58.2 µM), for the others: top-dose activity change, negative = inhibition, usual class: inhibitors; actives 0.2% (n = 360,000); AID 720542;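 further: potency means the concentration at half of the fitted maximal effect; 0% = vehicle wells and -100% = peptide control; nearly all actives have a fitted effect of over 45% in size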
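AMA1 (3D7) with his tag at 25 nM final met compounds first, then biotinylated RON2 peptide at 25 nM; detection used donor plus acceptor beads, 10 µg/mL apiece, read by AlphaScreen after 30 min at room temperature.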
TbPYK inhibitor: inhibitors of Trypanosoma brucei pyruvate kinase; TbPYK enzyme, Kinase-Glo Plus ATP luminescence, 45 min; Q57TT1; AID 624173; actives 0.12% (n = 410,000); Potency, µM (highest dose often 76.8 µM), without a hit: at the highest dose activity, negative = inhibition, usual class: inhibitors; further: potency means the concentration at half of the fitted maximal effect; on the % scale 0 is the no-effect control and ±100 the full control effect; nearly all actives have a fitted effect of over 50% in size
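Quantitative HTS: titrated library compounds versus trypanosomal pyruvate kinase in TEA buffer (pH 7.2) containing KCl, MgCl2, BSA and Tween-20. Reactions were initiated with ADP, 130 uM final. Kinase-Glo Plus luminescence was read after 45 min at RT.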
Flu NS1 inh: validation of influenza NS1 protein function inhibitors | AID 492980 | activity change, negative = inhibition, % at 32.9 µM | influenza NS1 function cell assay, 15-point titration | 1,400 tested, under 10 active | shares compounds with NS1 inh; calls by dose curve; further: 0% is about no effect
PR8 titer: influenza virus titer reduction, NS1 project | shares compounds with NS1 inh | MDCK infected influenza A/PR/8/34, virus titer TCID50; active compounds read low | virus titer (log TCID50), log10 TCID50 at 5 µM | actives 30% (n = 95); call rule not given here
Numbers without * were called inactive; ? = inconclusive; . = not tested or not shown; [ ] = remark or other dose. Unless noted, the call rests on the fitted dose curve; in most records, active means well fitted curve in the direction sought with a large enough effect; inconclusive means small, poorly fitted or top-dose-only effect, or another doubt; inactive means no such curve, though single readings can be large; an effect the other way counts as inactive or inconclusive.

SMILES	LmPK inhibitor	RE007 growth inh	NS1 inh	AMA1-RON2 inh	TbPYK inhibitor	Flu NS1 inh	others
COc1ccc(C)cc1NC(=O)c1cc2c(s1)-c1ccccc1SC2	.	.	.	.	15%	.
S=c1[nH]nc(-c2ccc(Cl)cc2Cl)n1-c1ccccc1	-19%	14%	4%	153%	-21%	.
CCOC(=O)N1CCN(S(=O)(=O)N2CCCC(C(=O)NCc3ccc(F)cc3)C2)CC1 (stereo unspecified)	4%	7%	?	-15%	5%	.
c1ccc(Nc2cc(Nc3ccccc3)[nH]n2)cc1	10%	-12%	4.5µM*	-13%	0%	-5
CCn1c(-c2ccc(-c3ccccc3)cc2)c[nH]c1=S	1%	7%	14%	10%	-24%	.
Cc1ccc(-c2nc3cc(Cl)ccc3o2)cc1	?	-9%	7%	10%	2%	.
CCOc1cc(-c2c(C#N)c(=O)[nH]c3c2c(C)nn3-c2ccc(F)cc2)ccc1O	4%	13%	7.9µM*	25%	4%	26	PR8 titer=4*
COc1cc(CNc2ccc3[nH]c(=O)[nH]c3c2)cc(Br)c1OCc1ccccc1F	-2%	9%	0.79µM*	-10%	-11%	-3
Cc1csc(SCC(=O)Nc2nncs2)n1	1%	10%	?	5%	0%	-22
CC1(C)CCC(C)(C)c2c1ccc(O)c2Cc1c(O)ccc2c1C(C)(C)CCC2(C)C	.	.	9%	.	.	.
Cc1ccc(C)c(-n2sc3ccc(F)cc3c2=O)c1	.	?	.	9%	?	.
O=C1/C(=C/c2ccco2)Oc2c1ccc(O)c2CN1CCCCC1	0%	-10%	14%	?	-8%	.
Cc1nn(-c2ccccc2)c2c1C(c1ccc([N+](=O)[O-])cc1)N1C(=N2)C(=O)Nc2ccccc21 (stereo unspecified)	0%	22%	10µM*	-2%[2.32 µM]	0%	7
CCOc1cc2sc(N3CCC(C(=O)Nc4ccc(C)cc4C)CC3)nc2cc1Br	.	.	.	.	4%	.
CCC(C)C(NC(=O)c1ccccc1NC(=O)c1ccco1)C(=O)NC1CCCCC1 (stereo unspecified)	4%	5%	4.5µM*	2%	-6%	1
Cn1c(C[C@@H](O)c2nc3ccccc3n2C)nc2ccccc21	.	.	-3%	.	.	.
CCOC(=O)c1ccc(NC(=O)CSc2nnc(CCc3ccc(C)o3)n2-c2ccccc2)cc1	-1%	4%	1.4µM*	0%	4%	-20	PR8 titer=7.7
FC(F)Oc1ccc(/C=N/c2c(-c3ccc(OC(F)F)cc3)nc3n2CCS3)cc1	2%	11%	13µM*	-9%	-7%	-15
Cc1ccccc1-n1c(O)cc(=O)[nH]c1=S	2%	-4%	5%	0%	-27%	.
CC1CN(C)C(c2ccccc2)C(C)C12NC(=O)NC2=O (stereo unspecified)	2%	-4%	?	-3%	2%	0
NC(=S)N/N=C1\CC(c2ccc3c(c2)OCCCO3)Oc2ccc(F)cc21 (stereo unspecified)	2%	4%	2µM*	7%	-13%	1
Cc1ccccc1C1C2=C(Nc3[nH]n(-c4ccccc4)c(=O)c31)c1ccccc1C2=O (stereo unspecified)	-9%	.	11µM*	.	.	-22
COc1ccc(C)cc1S(=O)(=O)N1CCN(C(=O)c2ncoc2-c2ccccc2C)CC1	4%	-3%	?	-5%	6%	-20
CCOC(=O)N1CCc2c(sc3c2c(=O)n(Cc2ccccc2)c(=O)n3Cc2ccccc2Cl)C1	.	.	.	.	0%	.
S=c1[nH]nc(-c2ccc(Br)cc2)n1-c1ccc2c(c1)OCCO2	?	20%	14%	80%	?	.
SMILES	LmPK inhibitor	RE007 growth inh	NS1 inh	AMA1-RON2 inh	TbPYK inhibitor	Flu NS1 inh	others
Cc1ccc(S(=O)(=O)N2CCOCC2)cc1NC(=O)CSc1nnc2cc(C)c3ccccc3n12	-1%	-1%	8%	-26%	-7%	.
C=CCn1c(SCC(=O)N(CC)CC)nc(O)cc1=O	-1%	13%	2.5µM*	10%	0%	1
C=CCNC(=O)C1CC(=O)N(c2ccc(OCC(=O)Nc3c(C)cccc3C)cc2)C1 (stereo unspecified)	0%	-8%	?	8%	-4%	-17
COC(=O)c1c(C)oc2ccc(N(C(=O)c3ccncc3)S(=O)(=O)c3ccc4ccccc4c3)cc12	1%	7%	11µM*	-7%	-10%	3
COc1cccc(OC)c1C(=O)Nc1cccc(-c2nc3cc(C)cc(C)c3o2)c1	.	.	.	.	-13%	.
CC(C)OC(=O)/C(=C\C=C\c1ccccc1)NC(=O)c1ccccc1	0%	13%	?	-13%	3%	-3
COc1cc2nc(SCC(=O)NCCc3ccccc3)n(Cc3ccco3)c(=O)c2cc1OC	-3%	0%[3.69 µM]	2.5µM*	17%	.	-3
CCCn1c(C)cc(/C=C(\C#N)C(=O)OCC(=O)NC(=O)NC(C)(C)C)c1C	6%	-5%	3.2µM*	-10%	1%	-4
NC(=O)NC(=O)COC(=O)c1ccc(Cl)c(S(=O)(=O)N(Cc2ccccc2)c2ccc(Cl)cc2)c1	1%	14%	11µM*	17%[11.6 µM]	-3%	-20
COc1ccccc1NS(=O)(=O)c1ccc(Cl)c(NC(=S)NC(=O)C2CCCC2)c1	0%	6%	13µM*	-13%[11.6 µM]	-9%	30
C[C@@H]1CCCCO[C@@H](CN(C)C(=O)Nc2ccccc2)[C@@H](C)CN([C@H](C)CO)C(=O)c2cc(N(C)C)ccc2O1	.	-4%	.	-9%	-15%	.
COc1cccc(NC(=O)CC2S/C(=N\S(=O)(=O)c3ccccc3)N(c3ccccc3)C2=O)c1 (stereo unspecified)	0%	-3%	10µM*	2%	5%	20
Cn1cnnc1SCC(=O)N1N=C2/C(=C/c3ccco3)CCCC2C1c1ccco1 (stereo unspecified)	2%	0%	3.5µM*	-9%	-16%	2
COc1cc(C(=O)NCCc2ccc(S(N)(=O)=O)cc2)cc(OC)c1OC	5%	6%	?	-4%	-6%	1
CCOc1cc(C(=O)NCCc2ccc(S(N)(=O)=O)cc2)cc(OCC)c1OCC	-1%	-5%	3%	1%	-11%	.
CCc1cc2c(-c3ccccc3)cc(=O)oc2cc1OC(C)C(=O)O (stereo unspecified)	0%	3%	10µM*	-6%	1%	21
Cc1ccc(C(=O)NCc2ccccc2)cc1NC(=O)c1nsc2ccccc12	.	.	.	.	2%	.
